About 4,900 (1.5%) of roughly 330,000 compounds were called active. For the sample, actives were picked, then their nearest neighbours and some compounds at random. A number with no mark means an inactive call.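 The calls were made as follows: active = inhibition above about 50% at the single test dose (limit read from the data); inactive = the rest.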
Biological target: Sentrin-specific protease 7 (Homo sapiens) (UniProt Q9BQF6)
Assay: SENP7 protease inhibitors, primary screen, biochemical, luminescence, uHTS (AID 434973);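 also: plate controls were DMSO with enzyme for no effect and no enzyme buffer wells for full effect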
Details: recombinant SENP7, Z-RLRGG-aminoluciferin luminescence, 40 min; at 5 µM; active compounds read high

Q: For `CCOCCCNC(=S)N1CCC(NC(=O)C2CCCCC2)CC1`, which inhibition is on record?
A: -2.06%

Q: How did the inhibition turn out when `O=C(Nc1ccn(Cc2ccccc2F)n1)c1ccc(COc2ccc(Cl)cc2Cl)o1` was run?
A: -4.47%

Q: How did the inhibition turn out when `Cc1ccc(CCCOC(=O)C[N+]2(C)CCCC2)cc1` was run?
A: 8.46%

Q: For `O=C(CNC(=O)OCc1ccccc1)NC1CCCCNC1=O` (stereo unspecified), which inhibition is on record?
A: 4.12%

Q: For `COc1ccccc1N=C(C)C1=C(O)COC1=O`, which inhibition is on record?
A: -4.17%

Q: `COc1ccc(N2CCN(C(=O)c3cn(C)c4ccc(S(=O)(=O)N5CCOCC5)cc4c3=O)CC2)cc1` was tested. Which inhibition did it give?
A: 8.09%

Q: How did the inhibition turn out when `CCOc1ccc(C(=O)Nc2cccc(SC)c2)cc1` was run?
A: 88.7% (active)

Q: With `O=C(CN1C(=O)NC2(CCCCCC2)C1=O)NCc1cccs1` as the molecule, how does the inhibition read?
A: 3.72%

Q: For `Cn1c(=O)c2c(ncn2CC(=O)N/N=C/c2cn[nH]c2-c2ccc(F)cc2)n(C)c1=O`, which inhibition is on record?
A: 1.2%

Q: With `CCC(C)(C(=O)NC1CCCC1)N(C(=O)CNC(C)=O)c1ccc(C)cc1` (stereo unspecified) as the molecule, how does the inhibition read?
A: -2.07%

Q: `C/C(=N\Nc1ncc(Cl)cc1Cl)c1cccs1` was tested. Which inhibition did it give?
A: 47.2%

Q: For `Cc1nc2nc(C)c(NS(=O)(=O)c3ccc(C(C)(C)C)cc3)c(=O)n2[nH]1`, which inhibition is on record?
A: -0.191%

Q: How did the inhibition turn out when `COc1ccc([N+](=O)[O-])cc1N(CC(O)CN(CC(C)C)CC(C)C)S(=O)(=O)c1ccc(C)cc1` (stereo unspecified) was run?
A: 3.08%

Q: For `Cc1ccc(S(=O)(=O)N2CCN(C(=O)c3ccc(-n4cncn4)c([N+](=O)[O-])c3)CC2)cc1`, which inhibition is on record?
A: 0.142%

Q: `Cc1nc2ccccc2c(-c2ccccc2)c1C(=O)c1ccccc1` was tested. Which inhibition did it give?
A: -0.427%

Q: For `Cc1cccc(-c2noc(-c3ccc(F)cc3)n2)c1`, which inhibition is on record?
A: 94.2% (active)

Q: How did the inhibition turn out when `CCCCC(=O)Nc1c2c(nn1-c1ccc([N+](=O)[O-])cc1)CS(=O)(=O)C2` was run?
A: -1.87%

Q: With `C/C(=N\NC(=O)c1ccccc1F)c1ccccn1` as the molecule, how does the inhibition read?
A: 64.2% (active)

Q: How did the inhibition turn out when `CN(C)S(=O)(=O)c1cc(NC(=O)CN2C(=O)NC3(CCCc4ccccc43)C2=O)ccc1Cl` (stereo unspecified) was run?
A: -13.5%

Q: For `Cc1ccc(Nc2nc(-c3ccc(O)cc3O)cs2)nc1`, which inhibition is on record?
A: -5.69%

Q: `NC1=NN(c2cccc(C(=O)O)c2)C(=O)C1` was tested. Which inhibition did it give?
A: 5.47%

Q: How did the inhibition turn out when `COc1ccc(C2c3c(C)nn(-c4ccccc4)c3NC(=O)N2c2ccccc2)cc1` (stereo unspecified) was run?
A: 3.05%

Q: For `CCCC(=O)Nc1nnc(CC(=O)OCC)s1`, which inhibition is on record?
A: -2.16%

Q: For `O=C(Cn1cnc2ccccc2c1=O)NNC(=O)c1ccccc1F`, which inhibition is on record?
A: -11%

Q: For `O=C(Nc1ccc(F)cc1)c1cc2c(s1)CCCC2`, which inhibition is on record?
A: 87% (active)

Q: `CCCc1nc2ccccc2c(=O)n1/N=C/c1ccc(O)c(O)c1` was tested. Which inhibition did it give?
A: -1.91%

Q: For `Cc1noc(C)c1CSCC(=O)Nc1nc2ccc(Oc3ccccc3)cc2s1`, which inhibition is on record?
A: 7.89%

Q: For `Cc1c(Cl)cccc1NC(=O)Nc1ccc(C(=O)N2CCCC2)cc1`, which inhibition is on record?
A: 57% (active)

Q: Which inhibition does the source give for `COc1cc(CNC2CCCCC2)c(Br)cc1OC1CCCC1` here?
A: -2.57%

Q: For `Cc1nonc1NC(=O)c1oc2ccccc2c1C`, which inhibition is on record?
A: -17.1%

Q: How did the inhibition turn out when `O=C(Nc1cc2ccccc2oc1=O)C1CCCCC1` was run?
A: 0.223%

Q: For `CCOc1ccc(NC(=O)CN(C)C(=O)c2cccc(S(=O)(=O)N3CCCC3)c2)cc1OCC`, which inhibition is on record?
A: -6.73%

Q: With `Cc1ccn2cc(-c3nonc3C)cc2c1` as the molecule, how does the inhibition read?
A: 4.32%

Q: Which inhibition does the source give for `Cc1ccc(S(=O)(=O)CCC(=O)Nc2nnc(CC(C)C)s2)cc1` here?
A: 10.9%

Q: Which inhibition does the source give for `CCC1CCCCN1CCNC(=O)c1[nH]c(C)c(C(C)=O)c1C` (stereo unspecified) here?
A: 0.149%

Q: How did the inhibition turn out when `Nc1c(C(=O)c2cccs2)sc2nsc(SCCN3CCCCC3)c12` was run?
A: 9.3%

Q: With `COc1cccc(NC(=O)CN(C)C(=O)c2ccccc2CCc2ccccc2)c1` as the molecule, how does the inhibition read?
A: -9.77%

Q: `Cc1ccc(-n2cc3ccc([N+](=O)[O-])cc3n2)cc1` was tested. Which inhibition did it give?
A: 87.9% (active)

Q: With `CSCc1ccc(C(=O)Nc2cc(C)cc(C)c2)cc1` as the molecule, how does the inhibition read?
A: 75.3% (active)

Q: For `COc1ccc(Br)cc1C(=O)NC(=S)Nc1cc(-c2nc3ccccc3[nH]2)ccc1C`, which inhibition is on record?
A: 2.43%

Q: `COc1ccccc1C(=O)Nc1ccc(NC(=O)c2ccco2)c(C)c1` was tested. Which inhibition did it give?
A: 50.6% (active)

Q: Which inhibition does the source give for `CCOc1ccc(C(=O)COC(=O)c2ccc(-n3cnnn3)cc2)cc1` here?
A: -0.201%

Q: How did the inhibition turn out when `O=C(OC1CCOC1=O)c1ccc(-c2nc3ccccc3s2)s1` (stereo unspecified) was run?
A: 96.8% (active)

Q: How did the inhibition turn out when `CN(CC(=O)Nc1ccc(F)cc1)CC(=O)N1CCCCC1` was run?
A: 4.6%

Q: Which inhibition does the source give for `COc1ccc(CCNC(=O)C(=O)NCC2OCCN2S(=O)(=O)c2ccc(OC)c(C)c2)cc1` (stereo unspecified) here?
A: 2.59%

Q: For `COc1ccccc1NC(=O)c1ccc(N2CC3CC(C2)c2cccc(=O)n2C3)c(NC(=O)c2cccnc2)c1` (stereo unspecified), which inhibition is on record?
A: 70.4% (active)

Q: `Cc1ncc(CO)c(/C=N/NC(=O)c2cccc(S(=O)(=O)N3CCCC3)c2)c1O` was tested. Which inhibition did it give?
A: -7.56%

Q: `CC12CN(Cc3ccccc3)CC(C)(CN(Cc3ccccc3)C1)C2=NO` was tested. Which inhibition did it give?
A: -9.93%

Q: With `CCN1CCN(C(C(=O)NC2CCCC2)c2cc3c(cc2[N+](=O)[O-])OCO3)CC1` (stereo unspecified) as the molecule, how does the inhibition read?
A: -3.92%

Q: How did the inhibition turn out when `COc1ccc(C(=O)NC2CCN(C(=O)Nc3ccc(F)cc3)CC2)cc1` was run?
A: -1.37%

Q: With `O=C(CCn1ccc([N+](=O)[O-])n1)Nc1nccs1` as the molecule, how does the inhibition read?
A: 0.106%

Q: For `CC(C)COC(=O)n1c(=O)oc2ccc(S(=O)(=O)N3CCCCC3)cc21`, which inhibition is on record?
A: -5.94%

Q: `CC1C(=O)N(Cc2ccccc2)c2ccccc2N1C(=O)c1ccccc1` (stereo unspecified) was tested. Which inhibition did it give?
A: -2.81%

Q: How did the inhibition turn out when `CN(C)CCCN(C(=O)c1ccc(S(=O)(=O)N2CCCCCC2)cc1)c1nc2cc3c(cc2s1)OCCO3` was run?
A: 4.88%

Q: With `O=C(Cn1ccc([N+](=O)[O-])n1)NCc1cccs1` as the molecule, how does the inhibition read?
A: 71.3% (active)

Q: How did the inhibition turn out when `S=C(Nc1ccc2c(c1)OCO2)N1CCCC1` was run?
A: -4.52%

Q: With `CCN(CC)S(=O)(=O)c1ccc(N(C)Cc2ccc(C(F)(F)F)cc2)nc1` as the molecule, how does the inhibition read?
A: -1.06%

Q: `O=C(Cc1ccccc1)NNS(=O)(=O)c1ccc([N+](=O)[O-])cc1` was tested. Which inhibition did it give?
A: 3.61%

Q: Which inhibition does the source give for `CCOC(=O)C1=NNC2(c3ccc(Cl)cc3)C(=O)N(c3cc(C)cc(C)c3)C(=O)C12` (stereo unspecified) here?
A: 6.05%

Q: How did the inhibition turn out when `C=CCOc1ccc(/C=C2\SC(=S)N(CCC(=O)O)C2=O)cc1` was run?
A: 98.9% (active)

Q: With `Cc1ccc(C)c(C(=O)N2CCC(n3nccc3NC(=O)C3CC3)CC2)c1` as the molecule, how does the inhibition read?
A: 0.772%
